The values that follow come from PubChem BioAssay.

Values without a mark were called inactive. For part of these data: Results with a measured potency or affinity are listed apart. Activity calls are given as the source filed them. Unless noted, no rule for the calls is given here.

A short description of assay [1]: antimalarial activity against Dd2 strain (AID 2302;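 active = growth inhibition above 50% at the single 2 µM test dose, taken to imply half-maximal potency below 2 µM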;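 also: 0% = DMSO untreated growth and 100% = chloroquine plus artemisinin killed control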). The note with it: P. falciparum Dd2 in RBCs, LDH growth readout, 72 h; at 2 µM; stronger effect = higher value.
The nature of assay [2]: HepG2 cytotoxicity, primary screen, cytotoxicity control for P. falciparum antimalarial project, cell-based, ATP luminescence (AID 2303;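 active = inhibition above 50%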;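 also: 0% = DMSO wells and 100% = digitonin-killed cells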). The note with it: HepG2 viability, 24-48 h, at 10 µM, stronger effect = higher value.
In assay [3] the target is L-lactate dehydrogenase (Plasmodium falciparum (isolate CDC / Honduras)) (UniProt Q27743). In words: PfLDH activity inhibition – cell lysate, 3D7 strain, counter-screen for P. falciparum growth inhibition project (AID 2304).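 Also: 0% = vehicle and 100% = reference inhibitor.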 The note with it: P. falciparum 3D7 crude extract, LDH APAD/NBT absorbance; at 2 µM; stronger effect = higher value.
L-lactate dehydrogenase (Plasmodium falciparum (isolate CDC / Honduras)), sequence (Q27743 whole entry, looked up): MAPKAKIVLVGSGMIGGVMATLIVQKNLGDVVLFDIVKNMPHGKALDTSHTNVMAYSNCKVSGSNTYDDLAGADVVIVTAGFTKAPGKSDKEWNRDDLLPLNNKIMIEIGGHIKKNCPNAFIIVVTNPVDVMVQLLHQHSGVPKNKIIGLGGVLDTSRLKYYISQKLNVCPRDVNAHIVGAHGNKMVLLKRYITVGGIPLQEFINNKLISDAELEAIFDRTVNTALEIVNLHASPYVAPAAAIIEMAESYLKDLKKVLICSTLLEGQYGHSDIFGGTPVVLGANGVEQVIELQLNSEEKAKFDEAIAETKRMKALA
Assay [4] can be described thus: inhibition of 3D7 malaria parasite growth – strain 3D7 (AID 2306).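 Also: 0% = DMSO wells and 100% = chloroquine plus artemisinin control wells.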 The note with it: P. falciparum 3D7 erythrocytic growth, LDH absorbance, 72 h; at 2 µM; stronger effect = higher value.
In assay [5] the target is Calcium-dependent protein kinase 1 (Plasmodium falciparum (isolate 3D7)) (UniProt P62344). In words: PfCDPK1 kinase inhibitors, biochemical, TCAMS library (AID 1159585; cut-off not given, nearly all actives have IC50 up to about 0.98 µM;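 also: inhibitors leave more ATP so luminescence rises with inhibition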). The note with it: recombinant PfCDPK1, Kinase-Glo ATP depletion luminescence.
Calcium-dependent protein kinase 1 (Plasmodium falciparum (isolate 3D7)), sequence (P62344 whole entry, looked up): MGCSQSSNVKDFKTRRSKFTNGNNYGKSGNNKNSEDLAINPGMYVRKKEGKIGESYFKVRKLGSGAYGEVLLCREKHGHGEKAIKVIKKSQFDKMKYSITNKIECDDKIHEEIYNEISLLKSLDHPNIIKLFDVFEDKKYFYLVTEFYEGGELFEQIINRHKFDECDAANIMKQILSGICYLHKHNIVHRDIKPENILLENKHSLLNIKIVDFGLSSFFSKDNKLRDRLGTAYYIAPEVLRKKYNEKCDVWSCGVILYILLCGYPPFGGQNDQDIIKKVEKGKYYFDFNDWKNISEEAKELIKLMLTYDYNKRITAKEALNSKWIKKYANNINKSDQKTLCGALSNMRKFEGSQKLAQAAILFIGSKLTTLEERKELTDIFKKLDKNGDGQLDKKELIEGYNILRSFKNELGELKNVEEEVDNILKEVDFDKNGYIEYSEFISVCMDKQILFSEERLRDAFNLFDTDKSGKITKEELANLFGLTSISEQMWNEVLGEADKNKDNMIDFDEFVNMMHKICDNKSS
The target in assay [6] is Plasmodium falciparum protein kinase 6 (PK6, PF3D7_1337100) (UniProt Q8IDW1). In words: PfPK6 kinase inhibitors, biochemical, TCAMS library (AID 1159586). The note with it: recombinant PfPK6, Kinase-Glo ATP depletion luminescence.
Plasmodium falciparum protein kinase 6 (PK6, PF3D7_1337100), sequence (Q8IDW1 1-305): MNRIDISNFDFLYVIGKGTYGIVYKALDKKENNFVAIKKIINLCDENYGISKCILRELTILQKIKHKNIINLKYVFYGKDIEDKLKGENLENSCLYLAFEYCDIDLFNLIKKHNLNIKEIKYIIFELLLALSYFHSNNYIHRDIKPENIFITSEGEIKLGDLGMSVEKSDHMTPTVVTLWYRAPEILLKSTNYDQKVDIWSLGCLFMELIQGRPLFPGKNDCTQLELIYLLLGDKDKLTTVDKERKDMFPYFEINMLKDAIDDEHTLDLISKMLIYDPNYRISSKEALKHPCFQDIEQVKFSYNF
Assay [7] concerns the target Protein kinase 7 (PK7), Plasmodium falciparum 3D7 (PF3D7_0213400) (UniProt Q7YTF7). In words: inhibition of Plasmodium PK7 catalytic activity – biochemical, TCAMS antimalarial set, Kinase-Glo luminescence (AID 1159587). The note with it: recombinant PfPK7, Kinase-Glo ATP depletion luminescence.
For assay [8], the target named is Calcium-dependent protein kinase 4 (Plasmodium falciparum (isolate 3D7)) (UniProt Q8IBS5). In words: PfCDPK4 kinase inhibitors, biochemical, TCAMS library (AID 1159588; cut-off not given, nearly all actives have IC50 up to about 0.91 µM). The note with it: recombinant PfCDPK4, Kinase-Glo ATP depletion luminescence.
Calcium-dependent protein kinase 4 (Plasmodium falciparum (isolate 3D7)), sequence (Q8IBS5 whole entry, looked up): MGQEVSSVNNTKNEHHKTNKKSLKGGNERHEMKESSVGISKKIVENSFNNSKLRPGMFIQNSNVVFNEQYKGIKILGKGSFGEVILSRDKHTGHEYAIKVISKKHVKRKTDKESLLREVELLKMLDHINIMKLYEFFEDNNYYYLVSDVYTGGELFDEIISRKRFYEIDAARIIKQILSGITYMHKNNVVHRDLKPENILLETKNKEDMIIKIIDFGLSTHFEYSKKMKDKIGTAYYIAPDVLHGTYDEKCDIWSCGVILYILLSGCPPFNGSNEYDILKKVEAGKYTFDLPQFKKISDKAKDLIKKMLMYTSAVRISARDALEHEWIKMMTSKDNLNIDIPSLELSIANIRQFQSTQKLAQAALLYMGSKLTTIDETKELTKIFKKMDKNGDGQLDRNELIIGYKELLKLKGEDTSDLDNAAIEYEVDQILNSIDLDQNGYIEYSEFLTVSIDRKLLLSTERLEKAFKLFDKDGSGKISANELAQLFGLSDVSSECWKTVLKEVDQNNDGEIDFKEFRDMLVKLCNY

Protein kinase 7 (PK7), Plasmodium falciparum 3D7 (PF3D7_0213400), sequence (Q7YTF7 1-343): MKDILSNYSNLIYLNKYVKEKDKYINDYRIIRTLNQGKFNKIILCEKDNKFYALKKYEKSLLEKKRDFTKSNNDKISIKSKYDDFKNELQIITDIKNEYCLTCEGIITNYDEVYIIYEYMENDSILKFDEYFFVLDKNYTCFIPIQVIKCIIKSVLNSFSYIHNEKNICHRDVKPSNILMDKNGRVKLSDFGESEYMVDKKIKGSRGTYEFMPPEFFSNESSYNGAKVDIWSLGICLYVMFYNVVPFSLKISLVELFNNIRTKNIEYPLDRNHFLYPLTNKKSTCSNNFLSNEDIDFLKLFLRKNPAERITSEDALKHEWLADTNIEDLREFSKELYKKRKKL

As for `CCOc1ccc(NC(=O)c2cccc(CN3CCCN(Cc4cccc(O)c4)CC3)c2)cc1`, the growth inhibition in assay [1] is 23%; in assay [4], 95% (active). The inhibition was 22% in assay [2] and 0% in assay [3]. Besides, the result in assay [5], in assay [6], in assay [7] and in assay [8] was inactive.

On to `COc1cc2nc(NCC3CCCCC3)nc(NCc3ccccc3)c2cc1OC`, for which the growth inhibition in assay [1] and in assay [4] was 101% (active) in each case. Moreover, the results for the inhibition in assay [2] and in assay [3] were 18% and 7%, respectively. In addition, the outcome in assay [5], in assay [6], in assay [7] and in assay [8] was inactive.

For the compound `Fc1ccc2nc(-c3cccc(-c4ccc(CN5CCC(CCN6CCCCC6)CC5)cc4)c3)[nH]c2c1`, the growth inhibition is 100% (active) in assay [1] and 101% (active) in assay [4]. The inhibition in assay [2] is 91% (active); in assay [3], -2%. In addition, the result in assay [5], in assay [6], in assay [7] and in assay [8] was inactive.

`CCCN(CC1CC1)c1ncc(-c2cccc(CNCCC3CCCN3C)c2)cn1` (centres undefined): the growth inhibition is 43% in assay [1] and 98% (active) in assay [4]. In addition, the inhibition was 77% (active) in assay [2] and 7% in assay [3]. For the same compound, the result in assay [5], in assay [6], in assay [7] and in assay [8] was inactive.

Turning to `O=C(/C=C/c1ccc(Cl)c(Cl)c1)NCCCCCN1CCC(C(=O)Nc2ccc(F)c(Cl)c2)CC1`, the values for the growth inhibition in assay [1] and in assay [4] were -3% and 100% (active), respectively. The inhibition was 25% in assay [2] and 2% in assay [3]. The result in assay [5], in assay [6], in assay [7] and in assay [8] was inactive.

On to `CS(=O)(=O)c1ccc(CNCc2ccc(-c3ccc(-c4nc5ccc(C(F)(F)F)cc5[nH]4)cc3)cc2)cc1`, for which the growth inhibition in assay [1] is 82% (active); in assay [4] it was 101% (active). The inhibition in assay [2] was 26%; in assay [3], 3%. The outcome in assay [5], in assay [6], in assay [7] and in assay [8] was inactive.

In the case of `O=C(Nc1ccc(C(=O)Oc2ccc(-c3ccccc3)cc2)cc1)N[C@@H](Cc1ccc(O)cc1)C(=O)NC1CCN(Cc2ccc(O)cc2)C1` (some centres undefined), the growth inhibition in assay [1] is 60% (active); in assay [4], 94% (active). Besides, the inhibition in assay [2] was -7%; in assay [3] it was 0%. The result in assay [5], in assay [6], in assay [7] and in assay [8] was inactive.

Consider `COc1ccc2nccc([C@@H](O)CN3CCC(NC(=O)/C(=C/c4ccccc4)c4ccc(-c5ccccc5)cc4)CC3)c2c1`, for which the growth inhibition in assay [1] is 38%; in assay [4], 94% (active). For the same compound, the inhibition in assay [2] was 4%; in assay [3] it was 0%. Moreover, the result in assay [5], in assay [6], in assay [7] and in assay [8] was inactive.

Take `CCc1c(CCNCCCCCCNCCc2ccc(Br)cc2)ccc(O)c1O`: the results for the growth inhibition in assay [1] and in assay [4] were 1% and 95% (active), respectively. The results for the inhibition in assay [2] and in assay [3] were 11% and -1%, respectively. Further, the result in assay [5], in assay [6], in assay [7] and in assay [8] was inactive.

For `O=C(c1ccc(O)c(-c2cc(Cl)cc(Cl)c2)c1)N(CCO)CCO`, the growth inhibition in assay [1] is 62% (active); in assay [4], 94% (active). Besides, the figures for the inhibition in assay [2] and in assay [3] were 1% and -9%, respectively. Besides, the result in assay [5], in assay [6], in assay [7] and in assay [8] was inactive.

For `COc1ccc(-c2nonc2NC(=O)c2cccc(C)c2)cc1OC`, the growth inhibition in assay [1] was 8%; in assay [4] it was 97% (active). In addition, the figures for the inhibition in assay [2] and in assay [3] were 24% and -1%, respectively. The outcome in assay [5], in assay [6], in assay [7] and in assay [8] was inactive.

For `CCOc1ccc(C(C)NC(=O)Cc2ccccc2F)cc1OCC` (centres undefined), the growth inhibition in assay [1] is 44%; in assay [4], 96% (active). Further, the inhibition is 15% in assay [2] and 6% in assay [3]. For the same compound, the result in assay [5], in assay [6], in assay [7] and in assay [8] was inactive.

For `Cc1ccc(Cn2ncc(N3C[C@@H](C)N[C@@H](C)C3)c(Cl)c2=O)cc1NC(=O)Nc1ccc(-c2ccccc2)cc1`, the growth inhibition in assay [1] is 29%; in assay [4], 100% (active). Further, the figures for the inhibition in assay [2] and in assay [3] were 51% (active) and -2%, respectively. The outcome in assay [5], in assay [6], in assay [7] and in assay [8] was inactive.

For `COc1cc(C(=O)NC2CC(C)(C)NC(C)(C)C2)ccc1-c1cc2cc(Cl)c(Cl)cc2[nH]1`, the results for the growth inhibition in assay [1] and in assay [4] were 31% and 99% (active), respectively. Also, the inhibition in assay [2] is 41%; in assay [3], 6%. Further, the outcome in assay [5], in assay [6], in assay [7] and in assay [8] was inactive.

Take `O=C(Nc1ccccc1)NC1CCN(CCC2(c3ccc(Cl)c(Cl)c3)COCN(C(=O)c3ccccc3)C2)C1` (centres undefined): the growth inhibition was 81% (active) in assay [1] and 92% (active) in assay [4]. Also, the inhibition in assay [2] is 23%; in assay [3], 3%. The result in assay [5], in assay [6], in assay [7] and in assay [8] was inactive.

In the case of `CC(C)(CNC(=O)C1CCN(CC2CCCCC2)CC1)c1nc(-c2ccc(Cl)c(O)c2)c(-c2ccncc2)[nH]1`, the growth inhibition was 31% in assay [1] and 98% (active) in assay [4]. Besides, the inhibition is -6% in assay [2] and -3% in assay [3]. Further, the result in assay [5], in assay [6], in assay [7] and in assay [8] was inactive.

Regarding `CCCc1c(C(=O)Nc2ccc3c(c2)CCN(C2CCC2)CC3)cnn1-c1ccc(Cl)cc1`, the growth inhibition was 12% in assay [1] and 92% (active) in assay [4]. The inhibition is 64% (active) in assay [2] and 2% in assay [3]. Also, the outcome in assay [5], in assay [6], in assay [7] and in assay [8] was inactive.

`Cc1cccc(NC(=O)Nc2cccc(-c3ccc(-c4nc5ccc(C(F)(F)F)cc5[nH]4)cc3)c2)c1`: the growth inhibition in assay [1] was 94% (active); in assay [4], 101% (active). Further, the inhibition in assay [2] was 44%; in assay [3] it was -1%. The result in assay [5], in assay [6], in assay [7] and in assay [8] was inactive.
